In PubChem BioAssay:
Calls of active or inactive are those of the source.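 Rule for the calls: active = growth inhibition above 50% at the single 2 µM test dose, taken to imply half-maximal potency below 2 µM; inactive = the rest.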

Test: antimalarial activity against Dd2 strain (AID 2302);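 note: 0% = DMSO untreated growth and 100% = chloroquine plus artemisinin killed control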
Conditions: P. falciparum Dd2 in RBCs, LDH growth readout, 72 h; at 2 µM; hits give high values

SMILES	growth inhibition
Cc1cccc2[nH]c(-c3cccc(-c4ccc(NC(=O)Cc5cnc[nH]5)cc4)c3)nc12	93% (active)
Fc1ccc(-c2nc(NCc3cccc(C(F)(F)F)c3)nn2-c2cccc(C(F)(F)F)c2)cc1C(F)(F)F	58% (active)
Cc1cnc(NC(=O)c2cn(-c3ccccc3)nc2-c2cccs2)s1	1% (inactive)
CCN(CC)CCNC(=O)c1ccc(NC(=O)c2oc3c(Cl)cccc3c2C)cc1	68% (active)
COc1ccc(C=C2SC(=O)NC2=Nc2ccccc2)c(OC)c1	89% (active)
Cc1cc(N[C@@H](Cc2ccccc2)C(=O)NCCc2ccccc2)nc(NCc2ccccc2C)n1	85% (active)
COc1cc(CNCCCCCCNCc2cc(OC)cc3ccccc23)c2ccccc2c1	94% (active)
COc1cc(NC(=O)c2c(-c3c(Cl)cccc3Cl)noc2C)c(OC)cc1Cl	67% (active)
CN1CCN(CC2(Nc3nccc(NCc4ccc(Cl)cc4Cl)n3)CCCCC2)CC1	58% (active)
CN(C)CCCNCCS(=O)(=O)c1cccc(Nc2ccc(-c3cccc(N(C)C)c3)cn2)c1	-3% (inactive)
COc1cc(SC)c(Br)cc1-c1nc2ccncc2[nH]1	9% (inactive)
Cc1cc(N2CCN(C3CCCCC3)CC2)nc2cccc(O)c12	37% (inactive)
CCCCCCn1c(Sc2ccc(C#N)c([N+](=O)[O-])c2)nnc1-c1ccc(OC)cc1	51% (active)
Cc1cc(N[C@@H](Cc2ccccc2)C(=O)NCc2cccs2)nc(NCCOc2ccccc2)n1	31% (inactive)
C(=N\Nc1nccc2sc(-c3cccnc3)cc12)/c1ccncc1	94% (active)
